Potency data for seven compounds are collected here from PubChem BioAssay (Tox21).

Inconclusive results are not listed. Calls of active or inactive are those of the source. Unless noted, calls follow the shape of the full dose curve.

Assay [1] is described as follows: Nuclear factor erythroid 2-related factor 2/antioxidant responsive element (Nrf2/ARE) small molecule agonists: qHTS cell viability counter screen in human keratinocytes (AID 1919968; active = well fitted cell-killing curve with a large enough effect in the repeat runs; also: nearly all actives have a fitted effect of over 55% in size; also: potency is read from the fitted curve at half-maximal effect). Put shortly:
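KeratinoSens HaCaT cells, 1,500/well, preincubated 5 h, then exposed to compounds in DMSO for 23 h at 37 C/5% CO2. Viability read as CellTiter-Fluor fluorescence after 1 h, in the same wells as the ARE-luciferase read.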
A general note: In qHTS, concentration-response curves come from the screen itself.

Assay [2] can be described thus: Nuclear factor erythroid 2-related factor 2/antioxidant responsive element (Nrf2/ARE) small molecule agonists: luciferase reporter gene qHTS assay in human keratinocytes (AID 1919969). Also: nearly all actives have a fitted effect of over 35% in size. In general terms: Reporter assays use an easily measured gene product as a stand-in for the process of interest.
Assay [3] deals with Gonadotropin-releasing hormone receptor (Homo sapiens) (UniProt P30968). Put plainly: Human gonadotropin-releasing hormone receptor (GnRHR) small molecule agonists, calcium flux assay in GnRHR-HEK293 cells (AID 1920063). Also: nearly all actives have a fitted effect of over 35% in size. The procedure, abridged:
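HEK293 cells stably expressing human GnRHR were dye-loaded for 1 h at 37 C. Compound was added in agonist mode and fluorescence (Ex/Em 480/540) recorded kinetically for 3 min. Fifteen concentrations, triplicates.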

A short description of assay [4]: G protein-coupled receptor (GPCR) small molecule agonists, calcium flux assay: HEK293 wild type cell line counter screen (AID 1920065). The procedure, abridged:
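Wild-type HEK293 cells plated 18 h, loaded with calcium dye 1 h at 37 C, then compounds added in agonist mode (ATP as positive control). Kinetic fluorescence Ex/Em 480/540 recorded 3 min at 1 sec intervals; 15 concentrations, triplicate.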
In general terms: Calcium flux is commonly read through the fluorescence of an indicator in the cells.

Assay [5] is described as follows: p53 small molecule agonists, cell-based qHTS assay with human liver microsomes: qHTS cell viability counter screen (AID 1963579). Also: nearly all actives have a fitted effect of over 45% in size. The procedure, abridged:
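Viability of p53RE-bla cells is measured as CellTiter-Glo luminescence following a 16 h, 37 C incubation with compound, liver microsomes from human donors and NADPH.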

The nature of assay [6]: p53 small molecule agonists, cell-based qHTS assay with rat liver microsomes: qHTS cell viability counter screen (AID 1963580). Also: nearly all actives have a fitted effect of over 45% in size. Put shortly: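 In HCT-116 cells carrying a p53 response element-bla reporter, compounds were metabolically activated in situ by rat liver microsomes with NADPH over 16 h. Cell ATP content then served as the cytotoxicity measure.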
Assay [7] is described as follows: p53 small molecule agonists, cell-based qHTS assay: qHTS cell viability counter screen (AID 1963581). Also: nearly all actives have a fitted effect of over 45% in size. The procedure, abridged: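 p53RE-bla HCT-116 cells, compounds added 5 h after plating and incubated 16 h at 37 C. Cytotoxicity measured in the same wells as intracellular ATP by CellTiter-Glo luminescence after 30 min at room temperature.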
The target of assay [8] is 5-hydroxytryptamine receptor 2A (Homo sapiens) (UniProt P28223). The assay can be described thus: 5-hydroxytryptamine receptor 2A (HTR2A) small molecule antagonists, cell-based qHTS assay (AID 1963586). Also: nearly all actives have a fitted effect of over 45% in size. Also: potency is read from the fitted curve at half-maximal effect. Put shortly:
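Antagonist-mode intracellular calcium assay: DOI (4 nM) added after 5 min compound pre-incubation at room temperature to dye-loaded HTR2A-CHO cells. Fluorescence followed for 3 min, sampled every second.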

The target is the same in assay [9]. The assay can be described thus: 5-hydroxytryptamine receptor 2A (HTR2A) small molecule agonists, cell-based qHTS assay (AID 1963587). Also: nearly all actives have a fitted effect of over 30% in size. The procedure, abridged:
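HTR2A-CHO cells, plated 18 h at 37 C/5% CO2, dye-loaded 1 h at 37 C; compounds in DMSO added by pin tool (agonist mode). Intracellular calcium flux read as kinetic fluorescence on FDSS over 2 min at 1 s intervals.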

For assay [10], the target named is Muscarinic acetylcholine receptor M1 (Homo sapiens) (UniProt P11229). The assay can be described thus: Cholinergic receptor muscarinic 1 (CHRM1) small molecule antagonists, cell-based qHTS assay (AID 1963588). Also: nearly all actives have a fitted effect of over 40% in size. The procedure, abridged:
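CHRM1-CHO calcium-flux assay, antagonist mode. Cells were seeded 18 h, dye-loaded 1 h at 37 C and given compound for 5 min at RT, then acetylcholine was added at 50nM. FDSS fluorescence was read 3 min; 15 concentrations, three runs.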

The target is the same in assay [11]. The assay can be described thus: Cholinergic receptor muscarinic 1 (CHRM1) small molecule agonists, cell-based qHTS assay (AID 1963589). Also: nearly all actives have a fitted effect of over 35% in size. The procedure, abridged: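 CHO cells stably expressing human CHRM1 were loaded with calcium dye for 1 h at 37 C, then compound was added in agonist mode. Intracellular calcium fluorescence was followed kinetically at 1 s intervals. Fifteen concentrations were tested in three independent runs.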

A short description of assay [12]: cAMP Responsive Elements (CRE) small molecule agonists, cell-based qHTS assay (AID 1963590). The procedure, abridged:
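CRE-bla HEK 293T cells, 2,000/well in DMEM with 10% dialyzed FBS and 25 mM HEPES, pre-incubated 18 h at 37 C, then exposed to compound 3 h at 37 C. Beta-lactamase reporter read with LiveBLAzer B/G FRET substrate after 2 h at room temperature.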

The target of assay [13] is Beta-2 adrenergic receptor (Homo sapiens) (UniProt P07550). Put plainly: Adrenergic beta2 receptor (ADRB2) small molecule antagonists, cell-based qHTS assay (AID 1963592). Also: series mostly up to about 92 µM; nearly all actives have a fitted effect of over 50% in size. The procedure, abridged:
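Cells (CHO, stable ADRB2 overexpression) incubated 18-20hr at 37C; compounds added from DMSO; agonist mix (1nM isoproterenol, 100uM IBMX, 25uM Ro-20-1724) added; 0.5hr RT; d2-cAMP and anti-cAMP-cryptate added; 1hr RT; 665/615 nm read.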

Assay [14] has the same target. The assay can be described thus: Adrenergic beta2 receptor (ADRB2) small molecule agonists, cell-based qHTS assay (AID 1963593).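 Also: CHO cells stably overexpressing human ADRB2.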 The procedure, abridged:
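CHO cells stably over-expressing ADRB2 were plated overnight at 37C, then dosed with compounds plus a stimulation mix containing 100uM IBMX and 25uM Ro-20-1724 for 0.5hr at room temperature. cAMP was measured by HTRF competition, 1hr.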

The target of assay [15] is D(2) dopamine receptor (Homo sapiens) (UniProt P14416). Put plainly: Dopamine D2 receptor (DRD2) small molecule agonists, cell-based qHTS assay (AID 1963594). Also: nearly all actives have a fitted effect of over 35% in size. The procedure, abridged:
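HEK293 cells stably expressing DRD2 were cultured 24 h at 37 C, then given Ro20-1724 (0.1 mM final) and compounds for 10 min at room temperature. NKH477 (200nM) was then added for 30 min. cAMP was read by HTRF.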

For assay [16] the target is unchanged. The assay can be described thus: Dopamine D2 receptor (DRD2) small molecule antagonists, cell-based qHTS assay (AID 1963595; active = well fitted inhibition curve with a large enough effect in the signal ratio in the repeat runs, with a control signal flat; the % refers to the signal ratio). The procedure, abridged: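 Readout: HTRF cAMP, cAMP-d2 competing with cellular cAMP for anti-cAMP cryptate, read after 1 h. Cells: DRD2-HEK293. Conditions: 0.1 mM Ro20-1724, 12 nM quinpirole, 200 nM NKH477, 30 min RT.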
Assay [17] can be described thus: cAMP Responsive Elements (CRE) small molecule antagonists, cell-based qHTS assay (AID 1963591; active = well fitted inhibition curve with a large enough effect in the signal ratio in the repeat runs, not every such curve was filed as active; the % refers to the signal ratio). The procedure, abridged:
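CRE-bla HEK293T cells plated 18 h, then given compound plus NKH477 at 0.25 uM final for 3 h at 37C. Beta-lactamase reporter read with LiveBLAzer B/G FRET substrate after 2 h at room temperature.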

Assay [18] is described as follows: p53 small molecule agonists, cell-based qHTS assay with rat liver microsomes (AID 1963578). The procedure, abridged:
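Quantitative HTS of the Tox21 10K library: p53RE-bla cells, rat liver microsomes plus NADPH at 0.5 mg/mL final each, 16 h at 37 C, beta-lactamase fluorescence detection.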

The nature of assay [19]: p53 small molecule agonists, cell-based qHTS assay (AID 1963582; active = well fitted activation curve with a large enough effect in the signal ratio in the repeat runs, not every such curve was filed as active; the % refers to the signal ratio). The procedure, abridged:
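p53RE-bla reporter cells, compounds added in DMSO after 5 h plating, incubated 16 h at 37 C. Beta-lactamase read via 2 h room-temperature LiveBLAzer B/G FRET substrate, fluorescence intensity.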

Sequence of Gonadotropin-releasing hormone receptor (Homo sapiens) (P30968 whole entry, looked up): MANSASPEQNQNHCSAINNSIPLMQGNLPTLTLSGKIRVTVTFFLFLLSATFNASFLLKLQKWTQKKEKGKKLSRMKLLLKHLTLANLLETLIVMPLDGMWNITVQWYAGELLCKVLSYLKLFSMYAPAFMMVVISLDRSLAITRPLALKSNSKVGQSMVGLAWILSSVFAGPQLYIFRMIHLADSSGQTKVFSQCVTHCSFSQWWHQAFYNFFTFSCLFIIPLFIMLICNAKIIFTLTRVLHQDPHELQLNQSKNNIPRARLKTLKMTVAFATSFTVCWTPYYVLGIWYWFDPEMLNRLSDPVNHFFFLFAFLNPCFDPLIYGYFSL
Sequence of Muscarinic acetylcholine receptor M1 (Homo sapiens) (P11229 whole entry, looked up): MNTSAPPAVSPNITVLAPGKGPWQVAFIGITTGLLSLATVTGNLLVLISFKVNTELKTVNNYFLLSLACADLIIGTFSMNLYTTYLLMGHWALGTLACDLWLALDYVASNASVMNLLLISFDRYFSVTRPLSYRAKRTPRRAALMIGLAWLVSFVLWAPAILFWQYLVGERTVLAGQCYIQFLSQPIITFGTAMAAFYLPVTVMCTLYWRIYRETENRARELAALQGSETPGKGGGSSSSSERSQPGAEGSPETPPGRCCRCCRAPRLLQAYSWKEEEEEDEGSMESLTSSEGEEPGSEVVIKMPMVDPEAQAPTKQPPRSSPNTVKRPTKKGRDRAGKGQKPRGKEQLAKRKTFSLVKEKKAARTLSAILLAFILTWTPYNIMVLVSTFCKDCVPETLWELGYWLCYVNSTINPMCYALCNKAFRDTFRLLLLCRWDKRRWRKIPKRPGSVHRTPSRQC
Sequence of Beta-2 adrenergic receptor (Homo sapiens) (P07550 whole entry, looked up): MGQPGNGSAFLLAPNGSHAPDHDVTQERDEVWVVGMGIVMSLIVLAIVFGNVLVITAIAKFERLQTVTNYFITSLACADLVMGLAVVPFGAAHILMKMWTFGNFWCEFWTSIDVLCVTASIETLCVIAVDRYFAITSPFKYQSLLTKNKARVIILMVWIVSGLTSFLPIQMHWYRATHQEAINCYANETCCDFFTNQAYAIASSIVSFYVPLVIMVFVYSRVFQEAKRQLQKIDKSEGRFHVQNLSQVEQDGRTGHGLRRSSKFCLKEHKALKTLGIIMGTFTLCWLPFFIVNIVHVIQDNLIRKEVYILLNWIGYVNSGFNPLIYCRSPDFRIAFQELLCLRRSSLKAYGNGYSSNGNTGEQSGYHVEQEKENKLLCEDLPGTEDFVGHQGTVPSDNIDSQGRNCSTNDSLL
Sequence of 5-hydroxytryptamine receptor 2A (Homo sapiens) (P28223 whole entry, looked up): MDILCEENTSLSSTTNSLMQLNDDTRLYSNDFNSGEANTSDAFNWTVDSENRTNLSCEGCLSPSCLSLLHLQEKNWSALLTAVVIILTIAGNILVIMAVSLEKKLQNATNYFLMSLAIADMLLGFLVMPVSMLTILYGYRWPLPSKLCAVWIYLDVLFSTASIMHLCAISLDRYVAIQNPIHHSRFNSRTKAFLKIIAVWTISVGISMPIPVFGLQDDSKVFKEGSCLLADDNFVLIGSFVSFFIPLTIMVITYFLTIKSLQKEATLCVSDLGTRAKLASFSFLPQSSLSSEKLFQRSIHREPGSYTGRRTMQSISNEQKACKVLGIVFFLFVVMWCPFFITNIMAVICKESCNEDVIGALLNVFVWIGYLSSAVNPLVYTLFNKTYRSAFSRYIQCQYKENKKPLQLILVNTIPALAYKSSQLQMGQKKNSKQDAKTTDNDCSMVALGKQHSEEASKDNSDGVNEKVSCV
Sequence of D(2) dopamine receptor (Homo sapiens) (P14416 whole entry, looked up): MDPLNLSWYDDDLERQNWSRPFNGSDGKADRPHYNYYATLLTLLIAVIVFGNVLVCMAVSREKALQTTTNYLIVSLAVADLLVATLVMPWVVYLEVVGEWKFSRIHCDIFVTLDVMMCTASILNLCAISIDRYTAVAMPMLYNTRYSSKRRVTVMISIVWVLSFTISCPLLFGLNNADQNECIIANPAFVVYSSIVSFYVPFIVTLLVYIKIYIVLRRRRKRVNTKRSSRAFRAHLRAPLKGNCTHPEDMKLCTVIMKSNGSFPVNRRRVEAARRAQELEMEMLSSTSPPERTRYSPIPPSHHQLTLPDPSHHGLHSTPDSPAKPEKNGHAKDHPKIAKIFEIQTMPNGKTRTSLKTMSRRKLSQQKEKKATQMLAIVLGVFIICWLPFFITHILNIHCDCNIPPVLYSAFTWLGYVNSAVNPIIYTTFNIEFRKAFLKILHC

`CC(C)C(C)C`: the Potency entry in assay [1], in [2], in [3], in assay [4], in assay [5] and in assay [6] was “inactive” throughout. Also, the Potency result in assay [7], in [8], in [9], in assay [10], in assay [11] and in assay [12] was “inactive” each time. Besides, the Potency entry in [13], in assay [14], in [15] and in assay [16] was “inactive” each time.

Regarding `C[C@@H]1C[C@H]2[C@@H]3C[C@H](F)C4=CC(=O)C(Cl)=C[C@]4(C)[C@@]3(F)[C@@H](O)C[C@]2(C)[C@@]1(O)C(=O)CO`, the Potency result in [1], in assay [2], in assay [3], in assay [4], in [5] and in assay [6] was “inactive” each time. In addition, the Potency result in [7], in assay [8], in assay [9], in [10], in assay [11] and in [12] was “inactive” in each case. The Potency entry in [17], in assay [13], in assay [15] and in assay [16] was “inactive” in each case.

With `CC(=O)OCC(=O)NCCCOc1cccc(CN2CCCCC2)c1`, the Potency result in assay [1], in assay [2], in assay [3], in assay [4], in [5] and in assay [6] was “inactive” each time. Also, the Potency result in assay [7], in assay [8], in [9], in assay [10], in assay [12] and in [17] was “inactive” throughout. Besides, the Potency result in assay [13] is “inactive”.

As to `CN(C)CCCO[C@@H]1[C@H]2OC(C)(C)O[C@H]2O[C@@H]1C(O)CO` (stereo partly drawn), the Potency result in assay [1], in assay [2], in [3], in assay [4], in [5] and in assay [6] was “inactive” each time. Further, the Potency result in assay [7], in assay [8], in assay [9], in assay [10], in [11] and in assay [12] was “inactive” in each case. Further, the Potency entry in [14], in assay [15] and in assay [16] was “inactive” throughout.

Consider `CNCc1cc(F)ccc1Oc1ccc(Cl)c(Cl)c1`, for which the Potency in assay [1] is 27.3 µM (active); in assay [8], 0.266 µM (active). For the same compound, the Potency entry in assay [2], in assay [3], in assay [4], in [18], in assay [5] and in assay [6] was “inactive” throughout. The Potency result in [7], in assay [19], in assay [11], in assay [12], in [13] and in assay [14] was “inactive” throughout.

Regarding `C/C(=C\c1ccc(C(=O)O)cc1)c1ccc2c(c1)C(C)(C)CCC2(C)C`, the Potency result in assay [1], in assay [2], in assay [3], in assay [4], in [5] and in assay [6] was “inactive” each time. Moreover, the Potency entry in [7], in assay [19], in assay [10], in assay [11], in [12] and in [13] was “inactive” throughout. Moreover, the Potency entry in [15] and in assay [16] was “inactive” in each case.

On to `C=C(C)C(=O)OCC`, for which the Potency entry in [1], in [2], in assay [3], in assay [4], in [5] and in assay [6] was “inactive” each time. Moreover, the Potency result in assay [7], in [8], in assay [9], in [10], in assay [11] and in assay [17] was “inactive” throughout. Also, the Potency entry in assay [13], in assay [15] and in assay [16] was “inactive” throughout.
